The values below come from PubChem BioAssay AID1490 (National Center for Advancing Translational Sciences (NCATS), 2009).

Structures are written as SMILES. In all, about 310,000 compounds went through this assay and about 11,000 (3.5%) were called active. Roughly 4% stayed inconclusive and do not appear here. This excerpt belongs to a sample that is enriched for actives. Values without a mark were called inactive. Calls follow the shape of the dose curve; as a rule, active = well fitted inhibition curve with a large enough effect; inconclusive = small, poorly fitted or top-dose-only effect, or another doubt; inactive = no such curve, though single readings can be large or run the other way.
Potency is read from the fitted curve at half-maximal effect.

This experiment deals with 4'-phosphopantetheinyl transferase ffp (Bacillus subtilis) (UniProt Q9F4F7). As to the kind of experiment: qHTS Assay for Inhibitors of Bacillus subtilis Sfp phosphopantetheinyl transferase (PPTase).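 Also: the enzyme is Sfp with the accession as filed and its product quenches rhodamine fluorescence.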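 As to largest response in the series, negative = inhibition: 0% = enzyme reaction without inhibitor and -100% = no enzyme wells.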 Particulars: Biochemical Sfp PPTase activity. The method in brief:
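After 15 min at room temperature with compound, 15 nM Sfp received 5 uM rhodamine-CoA plus 12.5 uM BHQ-2-ybbR (50 mM Hepes pH 7.6, 10 mM MgCl2). Rate came from the fluorescence difference over 30 min, ex 525/em 598 nm.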
For orientation: In qHTS, concentration-response curves come from the screen itself.
As to `COc1cc(C(=O)NCc2ccncc2)cc(Br)c1OCc1ccccc1`, the largest response in the series, negative = inhibition was 4.37%.

Consider `O=C(N/N=C/c1ccccn1)c1cccc(NC(=O)c2ccc(Cl)cc2)c1`, for which the largest response in the series, negative = inhibition was 10.1%.

As to `COc1ccc(CCNc2nc(-c3cccc(NC(C)=O)c3)cs2)cc1OC`, the largest response in the series, negative = inhibition is -23.9%.

Consider `NC(=O)c1c(NC(=O)CSc2nnc(-c3ccco3)n2N)sc2c1CCCC2`, for which the Potency is 5.62 µM (active).

`CN1CCN(C(=O)c2cnn(-c3ccccc3)c2NC(=O)c2ccc([N+](=O)[O-])cc2)CC1`: the largest response in the series, negative = inhibition is 1.55%.

In the case of `COc1ccc(NC(=O)C2CCC(CNC(=O)[C@@H]3Cc4ccccc4CN3)CC2)cc1` (stereo partly specified), the largest response in the series, negative = inhibition was 7.97%.

Turning to `CC(C)CCN(C(=O)c1csnn1)C(C(=O)NC1CCCC1)c1ccccc1` (stereo unspecified), the largest response in the series, negative = inhibition is 13.6%.

For the molecule `CCn1c(SCC(=O)Nc2cc(C)c(Cl)cc2OC)nnc1-c1ccco1`, the largest response in the series, negative = inhibition was 2.43%.

For the molecule `O=S(=O)(NCCc1ccc(Cl)cc1)c1cccs1`, the largest response in the series, negative = inhibition was 7.54%.

With `CC(=O)N1CC[n+]2c(-c3ccc([N+](=O)[O-])cc3)csc21`, the Potency was 5.62 µM (active).

As to `CCOC(=O)c1ccccc1NC(=O)CC1Nc2ccccc2NC1=O` (stereo unspecified), the largest response in the series, negative = inhibition is 5.03%.

Turning to `O=C1Nc2ccccc2C12Nc1ccccc1S2` (stereo unspecified), the Potency was 20 µM (active).

Turning to `CCc1n[nH]c(=S)n1/N=C/c1c[nH]c2ccc(Br)cc12`, the largest response in the series, negative = inhibition is 11.4%.

In the case of `FC(F)(F)Oc1ccc(NC(=S)NCc2ccccc2)cc1`, the largest response in the series, negative = inhibition was 7.74%.

For `Oc1ccc(/C=N/Nc2ccc(C(F)(F)F)cn2)cc1O`, the Potency was 28.2 µM (active).

Regarding `NNC(=O)CNC(c1ccccc1)c1cc(Cl)ccc1NC(=O)c1ccccc1` (stereo unspecified), the largest response in the series, negative = inhibition was 5.82%.

Consider `COc1cc(-c2c(-c3ccc4c(c3)OCO4)noc2C)ccc1F`, for which the largest response in the series, negative = inhibition was -12.4%.

In the case of `O=C(N/N=C/c1cccc(OC(=O)c2ccc([N+](=O)[O-])cc2)c1)c1cccnc1`, the largest response in the series, negative = inhibition is 10%.

Turning to `Cc1cc(C)cc(Oc2c(C(F)(F)F)oc3cc(OCC(=O)O)ccc3c2=O)c1`, the largest response in the series, negative = inhibition was 5.59%.

Regarding `CCOC(=O)c1csc(CCNC(=O)c2oc3c(Cl)cc(C)cc3c2C)n1`, the largest response in the series, negative = inhibition is -19.2%.

Consider `CCc1ccc(CN(C)C(=O)C2CCC(=O)N(Cc3cccc(OC)c3)C2)nc1` (stereo unspecified), for which the largest response in the series, negative = inhibition was 14.7%.

As for `CC(C)OCCCNC(=O)CN1C(=O)/C(=C/c2ccccc2F)Oc2ccccc21`, the largest response in the series, negative = inhibition was -3.78%.

`Cc1noc(C)c1/C=N/Nc1ccc2ccccc2n1`: the largest response in the series, negative = inhibition was 25.3%.

For the molecule `CCN1CCc2c(C#N)c(NCc3ccccc3)nc(NCCO)c2C1`, the largest response in the series, negative = inhibition was -12.9%.

For the molecule `Cc1[nH]c2ccc(C(=O)N3CCN(C)CC3)cc2c1C`, the largest response in the series, negative = inhibition was 9.64%.

As for `CC1CCN(C(=S)c2cccc([N+](=O)[O-])c2)CC1`, the Potency is 44.7 µM (active).

`Cn1c(=O)c2sccc2n(Cc2ccc(Br)cc2)c1=O`: the largest response in the series, negative = inhibition was 5.6%.

For `COC(=O)N/N=C/c1ccc(-c2ccc(Cl)c(Cl)c2)o1`, the largest response in the series, negative = inhibition was -3.69%.

For the molecule `COCCCNC(=S)NC(=O)c1ccccc1`, the largest response in the series, negative = inhibition was 8.58%.

As for `COc1ccc(-c2cc(C(=O)NC(Cc3c[nH]c4ccccc34)C(=O)O)c(C)o2)cc1OC` (stereo unspecified), the Potency is 35.5 µM (active).

On to `O=[N+]([O-])c1cccc(/C([O-])=C(/C(=S)Nc2ccccc2F)[n+]2ccccc2)c1`, for which the Potency is 17.8 µM (active).

`O=C(NN1C(=O)C2C(C1=O)C1C=CC2C12CC2)c1ccccc1Cl` (stereo unspecified): the largest response in the series, negative = inhibition was 12.4%.

In the case of `CCOC(=O)c1c(NC(=O)CSc2nnc(C)c(=O)[nH]2)sc2c1CCC2`, the largest response in the series, negative = inhibition was 12%.

For `O=C1[C@H]2[C@H]3[C@H](O)[C@H](O)C/C(=N/OCc4ccccc4)[C@H]3CC[C@@H]2C(=O)N1Cc1ccccc1`, the largest response in the series, negative = inhibition was -7.38%.

On to `Cc1cc(C(=O)N/N=C/c2ccc(N3CCOCC3)cc2)c(C)o1`, for which the largest response in the series, negative = inhibition was 16%.

Regarding `CCc1c(C)[nH]c(=S)c(C#N)c1C`, the Potency is 12.6 µM (active).

`O=C(Cc1ccc(F)cc1)N/N=C/c1ccc2c(c1)OCO2`: the largest response in the series, negative = inhibition was 18.6%.

Take `COc1cccc(-n2c(=S)sc3c(=O)n(-c4ccccc4C)c(SCC(=O)O)nc32)c1`: the largest response in the series, negative = inhibition was 4.84%.

As for `CC(=O)Nc1c2c(nn1-c1ccc(C)cc1C)CS(=O)C2` (stereo unspecified), the largest response in the series, negative = inhibition was 9.45%.

On to `O=C(Nc1ccccc1)Nc1ccc(C(F)(F)F)cn1`, for which the largest response in the series, negative = inhibition is 11.2%.

Turning to `CCCc1c(C(=O)N/N=C(\C)CCc2ccc(OC)cc2)nnn1-c1nonc1N`, the largest response in the series, negative = inhibition is 10.3%.

With `Cc1ccccc1NC(=S)NC(=O)Cc1ccc(Cl)cc1`, the largest response in the series, negative = inhibition was 1.33%.

Turning to `COCCN(C(=O)CCC(=O)Nc1nccs1)C(C(=O)NCCC(C)C)c1ccc(F)cc1` (stereo unspecified), the largest response in the series, negative = inhibition is 9.51%.

Turning to `Cc1cc(-c2n[nH]c(=S)n2/N=C/C(Br)=C/c2ccccc2)n[nH]1`, the Potency was 39.8 µM (active).

Regarding `Cc1ccc(OCCOc2cccc(/C=N/NC(N)=O)c2)cc1`, the largest response in the series, negative = inhibition is 9.7%.

In the case of `COC(=O)c1ccc(NC(=O)CSc2nnc(CNc3ccc(OC)cc3)n2C)cc1`, the largest response in the series, negative = inhibition was 7.16%.

For the molecule `Cc1cccc(C)c1NC(=O)COC(=O)c1ccccc1O`, the largest response in the series, negative = inhibition was -13%.

For the molecule `N#C/C(=C/c1ccc(-c2ccccc2[N+](=O)[O-])o1)C(=O)NCCN1CCCCC1`, the largest response in the series, negative = inhibition is -17.3%.

Regarding `OCC(CO)NC1C[C@](O)(CO)[C@@H](O)[C@H](O)[C@H]1O` (stereo partly specified), the largest response in the series, negative = inhibition is 7.78%.

On to `CC(C)C(C)NC(=O)COc1nc2ccccc2nc1N(C)C1CCCCC1` (stereo unspecified), for which the largest response in the series, negative = inhibition was -0.152%.

On to `CCOC(=O)N1CCN(C(=O)C(C)NC(=O)c2ccco2)CC1` (stereo unspecified), for which the largest response in the series, negative = inhibition is 26.5%.

Regarding `O=C(N/N=C/c1ccccn1)c1cccnc1`, the Potency was 2 µM (active).

With `COc1cc(Cl)c(C)cc1NC(=O)CSc1nnc(-c2cccnc2)n1Cc1ccco1`, the largest response in the series, negative = inhibition was -18.1%.

On to `COc1ccc(C(C)C)cc1S(=O)(=O)Nc1ncn[nH]1`, for which the largest response in the series, negative = inhibition was 16.1%.

Take `COc1ccc2oc(=N)c(C(=O)Nc3ccc(Br)cc3)cc2c1`: the largest response in the series, negative = inhibition was 17.1%.

On to `O=C(COC(=O)C12CC3CC(CC(C3)C1)C2)NCc1ccco1`, for which the largest response in the series, negative = inhibition is -10.5%.

As to `Cn1c(Cn2nnc3ccccc32)nnc1SCC(=O)c1ccccc1F`, the Potency was 50.1 µM (active).

Turning to `COc1ccccc1Cc1nc(-c2ccc(C)cc2)no1`, the largest response in the series, negative = inhibition was -1.19%.

`Cc1nn(-c2ccccc2)c(Cl)c1/C=N/NC(=O)c1nn(C)cc1[N+](=O)[O-]`: the largest response in the series, negative = inhibition was -3.09%.

For `O=C(Cc1ccc(Br)cc1)NCCN1CCOCC1`, the largest response in the series, negative = inhibition was 14.6%.

On to `CC(=O)NC(C)c1nc2ccccc2n1Cc1ccccc1F` (stereo unspecified), for which the largest response in the series, negative = inhibition was 11%.
